# From PubChem BioAssay
# HT1080 IDH1KD tx: toxicity to HT-1080 IDH1 knockdown cells (counter line); HT-1080 IDH1 knockdown viability, ATP luminescence, 48 h; Potency, µM (titrated, usually from 46.1 µM), for the others: at the highest dose activity, negative = toxicity, hits mostly cytotoxic; hit rate 2% among 360,000; AID 686971;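 further: potency means the concentration at half of the fitted maximal effect; 0% = DMSO wells and -100% = cell-free medium wells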
#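 In this qHTS, HT-1080 cells depleted of IDH1 are exposed for 48 h at 37 °C to compound titrations. Toxicity is scored from CellTiter-Glo luminescence, with DMSO as full viability and medium alone as none.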
# IL-1B inflam inh: blocks inflammasome-driven IL-1 beta release. activity change, % at 57.5 µM. THP-1 LPS/ATP IL-1B secretion, AlphaLISA, 16 h; stronger effect = lower value. hit rate 4.7% among 360,000; in the data active means activity change below about -50%; inconclusive means mostly about -30% to -49%
#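 THP-1 cells pretreated 1 hr with compounds (up to 57.5 uM final), then stimulated with LPS (250 ng/mL final) plus ATP (1.25 mM final); secreted IL-1B measured by AlphaLISA after 16 hr, decreased signal indicating inhibition.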
# TDP1 cell noCPT: qHTS for Inhibitors of human tyrosyl-DNA phosphodiesterase 1 (TDP1): qHTS in cells in absence of CPT; DT40 Tdp1-/- hTDP1 cells, no CPT, ATP luminescence, 48 h; Potency, µM (doses to about 46.2 µM), for inactives: top-dose activity change, negative = growth inhibition, hits mostly inhibitors; hit rate 15% among 420,000; further: potency means the concentration at half of the fitted maximal effect; nearly all actives have a fitted effect of over 55% in size
#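 Luminescent ATP content (CellTiter-Glo) served as the growth readout. Knockout chicken DT40 cells expressing human TDP1 were exposed to compounds without camptothecin for a minimum 48 hr at 37 °C.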
# TDP1 cell CPT: DT40-hTDP1 cell growth loss with CPT; chicken DT40 Tdp1-/-;hTDP1 cells + 20 nM CPT, ATP luminescence, 48 h; Potency, µM (highest dose often 46.2 µM), for the others: at the top dose activity change, negative = growth inhibition, actives largely listed as inhibitors; hit rate 12% among 420,000; AID 686979; further: potency means the concentration at half of the fitted maximal effect; nearly all actives have a fitted effect of over 55% in size
#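 Chicken DT40 Tdp1-/- cells stably complemented with human TDP1 were seeded at 400 cells/well in medium containing 20 nM camptothecin, exposed to pin-transferred compounds, and grown at 37 °C for at least 48 hr. Viability was read as ATP luminescence.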
# HT1080NT lethal: kills 2HG-producing HT-1080-NT fibrosarcoma cells. Potency, µM (titrated, usually from 46.1 µM), without a hit: top-dose activity, negative = less viability, most hits filed as cytotoxic. AID 686970. HT-1080-NT fibrosarcoma viability, CellTiter-Glo ATP luminescence, 48 h. hit rate 1.6% among 360,000;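 further: NT is the 2HG producing partner of a matched IDH1 knockdown line; potency means the concentration at half of the fitted maximal effect; 0% = DMSO-treated cells and -100% = media-only wells without cells; nearly all actives have a fitted effect of over 55% in size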
#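 Viability of the 2HG-overproducing fibrosarcoma line after 48 hours of compound exposure at 37 degrees C was determined by luminescence with CellTiter-Glo, and concentration-effect curves were then fitted and categorized.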
# * = called active by the depositor; ? = inconclusive; nt = not tested or not shown; [ ] = another dose, or the depositor's remark. An excerpt weighted towards active compounds, which were near 19% of everything screened. Unless noted, the call rests on the fitted dose curve; in most records, active means well fitted curve in the direction sought with a large enough effect; inconclusive means small, poorly fitted or top-dose-only effect, or another doubt; inactive means no such curve, though single readings can be large; an effect the other way counts as inactive or inconclusive. Unless noted, on the % scale 0 is the no-effect control and ±100 the full control effect.
SMILES,HT1080 IDH1KD tx,IL-1B inflam inh,TDP1 cell noCPT,TDP1 cell CPT,HT1080NT lethal
c1nc(NC2CCNCC2)c2cc(-c3ccc4c(c3)OCO4)ccc2n1,nt,nt,14.6µM*,?,nt
O=C(NCCOc1ccccc1Cl)c1ccc2c(c1)S(=O)(=O)c1cc(Cl)ccc1C2=O,1.1%,22.6,-27.1%,?,9.9%
CCN1CCN(c2oc(-c3ccccc3C)nc2S(=O)(=O)c2ccccc2)CC1,-9.9%,-30.0,18.4µM*,?,-10.6%
CCCC(=O)Nc1cc2c3c(c1)C(C)C(=O)N3CCC2 (stereo not drawn),-1.4%,0.3,0.4%,5.8%,0.6%
CC(C)NCCCCOc1cccc(Br)c1,-13.4%,-20.5,23.1µM*,?,-3.4%
CCOC(=O)c1cc2sccc2n1CC(=O)OC(C)C,-6.3%,4.9,-5.1%,-7.6%,7.4%
Cc1ccc(S(=O)(=O)N2CCN(S(=O)(=O)N3CCCCCC3)CC2)cc1,1.3%,34.1,-1.5%,-0.9%,-6.1%
O=C(CSCc1nc2cccnc2n1C1CCCCC1)NCc1cccc(Cl)c1,nt,nt,10.3µM*,23.1µM*,nt
COc1cccc(Cn2c(=O)n(-c3ccc(Br)cc3F)c(=O)c3sc4ccccc4c32)c1,nt,nt,?,9.2µM*,nt
Nc1cccc2nsnc12,-29.4%,-11.7,?,0.7%,?
COCCn1nnnc1C(c1cccs1)N1CCN(c2nc3ccccc3s2)CC1 (stereo not drawn),-18.5%,-17.3,23.1µM*,?,-0.9%
COc1cccc(NC(=O)NCc2ccccc2Cl)c1,7.8%,-8.1,-31.4%,-12.9%,-2.0%
Cc1ccc2oc(-c3cccc(NC(=O)COc4ccc(Cl)cc4)c3C)nc2c1,nt,nt,-18.7%,-20.8%,nt
COc1cccc(C(=O)CSc2nnc(CNS(C)(=O)=O)n2-c2ccc(C)cc2)c1,-2.5%,0.8,-10.3%,-10.0%,-0.8%
C#CC(c1ccccc1)(c1ccccc1)n1ccnc1,-9.2%,-15.7,23.1µM*,?,3.0%
C=CCNC(=O)c1ccc2c(c1)S(=O)(=O)c1ccccc1C2=O,-2.5%,-6.1,-21.5%,-15.7%,-0.3%
COc1ccccc1CNC(=O)c1oc2c(c1C)-c1nn(Cc3ccc(Cl)cc3)cc1CC2,nt,nt,20.6µM*,16.4µM*,nt
COc1cc(/C=C/C(=O)Nc2ccc3nc4n(c(=O)c3c2)CCCC4)cc(OC)c1OC,-11.2%,?,?,?,-3.0%
COc1ccc(OC)c(C2=NOC(C(=O)NCCN3CCOCC3)C2)c1 (stereo not drawn),-0.7%,-0.1,-3.7%,2.8%,-0.3%[9.24 µM]
C/C(=N\NC(=O)CSCc1ccc([N+](=O)[O-])cc1)c1cccc(Br)c1,-6.9%,-8.4,18.4µM*,10.3µM*,-11.7%
S=C(NCC1COc2ccccc2O1)Nc1ccccc1 (stereo not drawn),-0.4%,-29.4,?,-17.9%,-2.8%
Cc1ccc(-c2c3c(=O)n(C)c(=O)n(C)c3cn2Cc2ccccn2)cc1,-0.4%,7.2,-3.9%,-1.7%,1.7%
COc1cc2c(cc1OC)CN(c1ncccc1[N+](=O)[O-])CC2,-1.2%,?,-23.7%,0.6%,0.4%
Cc1csc2ncc(C(=O)NC(C)c3ccccc3)c(=O)n12 (stereo not drawn),1.0%,39.5,?,?,2.2%
COc1ccc(C(=O)N2CCN(c3ccc(NC(=O)c4cccs4)cc3)CC2)cc1,5.3%,?,?,?,0.9%
SMILES,HT1080 IDH1KD tx,IL-1B inflam inh,TDP1 cell noCPT,TDP1 cell CPT,HT1080NT lethal
CCCCCCCCCCC1=C(C)C(=O)C(OC)=C(OC)C1=O,nt,nt,?,-8.9%[92.5 µM],nt
CSc1cccc(NC(=O)CN(C)S(=O)(=O)c2ccc3c(c2)CCCN3C(C)=O)c1,nt,nt,25.9µM*,?,nt
Cn1cnnc1SCC(C)(C)NS(=O)(=O)c1ccc(Cl)cc1,3.1%,-8.4,1.6%,10.6%,0.3%
COc1ccccc1-c1cc2nc(NCCc3ccc(S(N)(=O)=O)cc3)ccn2n1,-1.9%,-67.8*,20.6µM*,?,-2.7%
COc1ccc(N2CCN(C(=O)C3CCCN(S(=O)(=O)c4ccc(C)cc4)C3)CC2)cc1 (stereo not drawn),7.2%,-1.6,9.2µM*,9.2µM*,2.1%
CC(C)C(=O)NC(=S)N(Cc1ccccc1)Cc1ccccc1,-3.6%,-16.6,16.4µM*,?,-0.7%
CCN(c1ccccc1)S(=O)(=O)c1ccc(C(=O)Nc2nnc(CSC)o2)cc1,?,69.0,9.2µM*,?,-16.5%
COc1ccc(OC)c(CCNC(=O)C(=O)Nc2ccc3nc4n(c(=O)c3c2)CCCCC4)c1,0.4%,-15.4,14.6µM*,13µM*,-0.1%
Cc1ccsc1/C=C(\C#N)C(=O)Nc1c(C)n(C)n(-c2ccccc2)c1=O,0.0%,1.6,-16.4%,-1.4%,-0.3%
CCCCNC(=O)c1c(CSc2ccc(Cl)cc2)noc1C(=O)NCc1ccccc1,2.0%,13.2,?,18.4µM*,-0.3%
O=C(Nc1cc(-c2cccc(Cl)c2)nn1-c1ccccc1)c1ccccc1F,nt,nt,?,16.4µM*,nt
COC(=O)CCC(=O)NC(=S)Nc1ccccc1F,9.7%,0.0,-6.4%,-7.6%,10.5%
CC(=O)Nc1cccc(C(=O)OC(C)C(=O)NC(=O)NC2CCCCC2)c1 (stereo not drawn),10.6%,12.5,?,-23.1%,8.0%
O=C(c1cccs1)N(CCN1CCCCC1)CC1CCCN(C2CCCC2)C1 (stereo not drawn),-16.7%,-27.6,-4.4%,?,-5.0%
Cc1ccc2occ(CC(=O)N(Cc3ccccc3Cl)C3CCS(=O)(=O)C3)c2c1 (stereo not drawn),nt,nt,23.1µM*,?,nt
CC(=O)Nc1ccc(OCC(O)Cn2cncn2)cc1 (stereo not drawn),18.2%,18.3,-8.1%,23.1%,18.2%
C[C@]12C[C@H](O)CC(CO)(CO)C1[C@H](O)C[C@@]13CC4[C@@H](CC12)[C@@]4(C)C3 (stereo partly drawn),nt,nt,-9.4%[9.04 µM],4.7%[9.04 µM],nt
CCN(CC)S(=O)(=O)c1cc(NC(=O)CSc2nc3c(cc2C#N)C(=O)CC(C)(C)C3)ccc1C,?,-57.4*,18.4µM*,?,?
CCN(Cc1cc2cc(OC)ccc2[nH]c1=O)C(=O)c1ccncc1,-7.2%,0.0,-10.9%,-7.2%,2.3%[9.24 µM]
O=C1C=CC(n2cc(F)c(=O)[nH]c2=O)O1 (stereo not drawn),?,?,?,18.4µM*,?
CCc1cccc(CC)c1NC(=S)NC(C)c1ccccc1 (stereo not drawn),7.0%,-25.2,23.1µM*,-85.0%,-2.0%
Cc1ccc(OCC(=O)O/N=C(\N)Cc2ccc(Cl)cc2)cc1,-9.8%,-0.4,4.61µM*,6.51µM*,8.7%
Cc1cccnc1NCc1ccc(O)c2ncccc12,?,100.4,5.8µM*,4.61µM*,?
CC#CC[N+](C)(C)CCCCCCCCCCCC,23.1µM*,0.0,0.461µM*,0.581µM*,23.1µM*
